Assay results as given in PubChem BioAssay AID504339 (National Center for Advancing Translational Sciences (NCATS), 2011).
The campaign covered roughly 390,000 compounds. About 17,000 (4.4%) were called active. Inconclusive results (about 8%) are left out. Calls follow the shape of the dose curve; as a rule, active = well fitted inhibition curve with a large enough effect; inconclusive = small, poorly fitted or top-dose-only effect; inactive = no such curve, though single readings can be large or run the other way. Many of the other results were omitted from the sample, so actives are more common in it than they were.
% is scaled to controls: 0 for no effect and ±100 for the full control effect; potency is read from the fitted curve at half-maximal effect.
Also: nearly all actives have a fitted effect of over 50% in size.

What follows are compounds tested against Lysine-specific demethylase 4A (Homo sapiens) (UniProt O75164) (assay: qHTS Assay for Inhibitors of JMJD2A-Tudor Domain). Conditions: AlphaScreen JMJD2A-Tudor / H3K4me3 peptide binding; series mostly up to 114 µM; activity change, negative = inhibition: at the top concentration.
Chain of Lysine-specific demethylase 4A (Homo sapiens) (O75164 whole entry, looked up, the tested form may be a part): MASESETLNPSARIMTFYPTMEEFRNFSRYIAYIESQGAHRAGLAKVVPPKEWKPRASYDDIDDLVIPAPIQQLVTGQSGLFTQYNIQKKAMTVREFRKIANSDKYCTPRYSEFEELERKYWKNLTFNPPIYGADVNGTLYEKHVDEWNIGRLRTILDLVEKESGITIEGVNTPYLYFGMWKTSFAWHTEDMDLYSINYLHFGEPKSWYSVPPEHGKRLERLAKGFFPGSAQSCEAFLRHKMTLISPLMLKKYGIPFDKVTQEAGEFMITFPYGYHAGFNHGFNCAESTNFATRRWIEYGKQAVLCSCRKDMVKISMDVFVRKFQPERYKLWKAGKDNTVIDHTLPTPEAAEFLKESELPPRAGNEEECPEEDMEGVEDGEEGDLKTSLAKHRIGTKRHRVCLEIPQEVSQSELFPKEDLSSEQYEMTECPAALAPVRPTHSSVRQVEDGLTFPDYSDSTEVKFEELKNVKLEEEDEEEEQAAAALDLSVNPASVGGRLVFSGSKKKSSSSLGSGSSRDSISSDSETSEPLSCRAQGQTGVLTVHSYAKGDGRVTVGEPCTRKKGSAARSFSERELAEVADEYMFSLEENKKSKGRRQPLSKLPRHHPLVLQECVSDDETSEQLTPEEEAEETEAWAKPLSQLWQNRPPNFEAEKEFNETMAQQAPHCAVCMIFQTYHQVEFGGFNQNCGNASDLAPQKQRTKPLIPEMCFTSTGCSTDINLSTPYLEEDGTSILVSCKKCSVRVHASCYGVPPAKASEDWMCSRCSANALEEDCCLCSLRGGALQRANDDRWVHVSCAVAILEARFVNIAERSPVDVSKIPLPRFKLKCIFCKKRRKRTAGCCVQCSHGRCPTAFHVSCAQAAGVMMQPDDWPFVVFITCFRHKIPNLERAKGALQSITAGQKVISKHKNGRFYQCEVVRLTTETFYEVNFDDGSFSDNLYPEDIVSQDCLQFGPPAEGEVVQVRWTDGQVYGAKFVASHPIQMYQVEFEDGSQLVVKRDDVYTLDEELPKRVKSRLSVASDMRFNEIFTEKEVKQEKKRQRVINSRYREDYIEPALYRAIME
For `Cc1ccccc1Cn1nc(C)c(NC(=O)c2cc(-c3ccc(F)cc3)on2)c1C`, the “activity change, negative = inhibition” value was -2.73% (inactive). In the case of `Cc1ccc(Nc2nc3ccccc3nc2-n2nc(C)cc2C)c(Cl)c1`, the “activity change, negative = inhibition” value is reported as 51% (inactive). With `CC1CCCN(c2csc3ccc(F)cc3c2=O)C1` (stereo not drawn) the “activity change, negative = inhibition” value was -24% (inactive). In the case of `Cc1ccc(N2CCN(C(=O)c3cccs3)CC2)c(C)c1`, the “activity change, negative = inhibition” value is reported as -3.42% (inactive). With `CC1CCCCN1S(=O)(=O)c1ccc(C(=O)Nc2nnc(-c3cccs3)o2)cc1` (stereo not drawn) the activity change, negative = inhibition was -1.53% [at 11.4 µM] (inactive). With `Cc1ccc(-c2cn3c(n2)sc2cc(C(=O)NCCCc4ccccc4)ccc23)cc1` the “activity change, negative = inhibition” value was -4.28% (inactive). For `O=C(N/N=C/c1cccc(Br)c1)c1ccc(N2CCCC2=O)cc1`, the Potency was 56.2 µM (active). For `O=C(Cc1ccc(Cl)cc1)NCC(c1cccs1)S(=O)(=O)c1ccc(Cl)cc1` (stereo not drawn), the “activity change, negative = inhibition” value was -13.3% (inactive). With `Cc1cc(C)nc(Nc2n[nH]c(-c3ccccc3N)n2)n1` the Potency was 2.24 µM (active). `NS(=O)(=O)c1ccc(NC(=O)C(=O)Nc2ccc3nc4n(c(=O)c3c2)CCCCC4)cc1` was tested, and the “activity change, negative = inhibition” value was -3.02% (inactive). For `CC(OC(=O)c1cc2ccccc2o1)C(=O)Nc1ccc(N2CCOCC2)cc1` (stereo not drawn), the “activity change, negative = inhibition” value was -14.4% (inactive). For `C/C=C/c1ccc(OCCCCN2CCC(C)CC2)c(OC)c1`, the Potency was 3.16 µM (active). `CCSc1nnc2c(n1)OC(c1ccc(OCC(=O)O)cc1)Nc1ccccc1-2` (stereo not drawn) was tested, and the “activity change, negative = inhibition” value was -30.4% (inactive). In the case of `Cc1[nH]c(N)nc(=S)c1CCCNc1ccccc1`, the Potency is reported as 50.1 µM (active). `CCOC(=O)C1(CCOc2ccccc2)CCN(Cc2ccc(C#CCCO)cc2)CC1` was tested, and the “activity change, negative = inhibition” value was -15.1% (inactive). With `CCn1c(C(=O)Nc2cc(Cl)ccc2C)cc2sc(Cl)cc21` the “activity change, negative = inhibition” value was 4.73% (inactive). `CCCn1c(C)cc(-c2csc(NC(=O)CCc3nc4ccccc4c(=O)[nH]3)n2)c1C` was tested, and the “activity change, negative = inhibition” value was -14.5% (inactive). For `O=C(O)c1ccc(Cn2cnc3c(=S)nc[nH]c32)cc1`, the Potency was 3.55 µM (active). In the case of `Cc1ccc(NC2=C(c3ccc(C(F)(F)F)cc3)C(=O)c3ccccc32)cc1F`, the “activity change, negative = inhibition” value is reported as -21.9% (inactive). With `CCC(=C/c1sc2ccc3ccccc3c2[n+]1C)/C=C1\Sc2ccc3ccccc3c2N1C` the Potency was 50.1 µM (active). For `COc1ccc(-n2c(SCC(=O)Nc3ccc(Cl)c(C)c3)nc3n[nH]c(C)c3c2=N)cc1`, the “activity change, negative = inhibition” value was -14% (inactive). For `CC(C)n1c(-c2cccs2)nc2ccccc21`, the “activity change, negative = inhibition” value was -9.38% (inactive). `Cc1cccc(CSc2nc3ccncc3n2Cc2ccc(C(=O)O)cc2)c1` was tested, and the “activity change, negative = inhibition” value was -4% (inactive). `Cc1cccc(N2CCN(C(=O)c3cc4c(=O)oc5ccccc5c4s3)CC2C)c1` (stereo not drawn) was tested, and the “activity change, negative = inhibition” value was -25.3% (inactive). In the case of `CC(C)=CCc1ccc(O)c(=O)cc1C(C)C`, the Potency is reported as 56.2 µM (active). With `CCN(C(=O)COC(=O)c1sccc1C)c1c(N)n(Cc2ccccc2)c(=O)[nH]c1=O` the “activity change, negative = inhibition” value was -9.29% (inactive). `Cn1c(CC(=O)Nc2ccccc2)nnc1SCC(=O)c1ccccc1` was tested, and the “activity change, negative = inhibition” value was -9.68% (inactive). In the case of `Cc1ccc(-n2nc(C)c3c(C)cc(=O)n(CC(=O)Nc4ccc(C(C)C)cc4)c32)cc1`, the “activity change, negative = inhibition” value is reported as -1.33% (inactive). `CCn1c(C)nc2c1C(=O)c1ccccc1C2=O` was tested, and the “activity change, negative = inhibition” value was -13.7% (inactive). With `O=C(CSc1nc(=O)n(Cc2cccnc2)c2c1CCC2)Nc1ccc(F)cc1F` the “activity change, negative = inhibition” value was -1.3% (inactive). With `Cc1ccc2c(c1)C1CN(C)CCC1N2S(=O)(=O)c1ccc(Oc2ccc([N+](=O)[O-])cc2)cc1` (stereo not drawn) the Potency was 22.4 µM (active). For `CCN(CCCNC(=O)c1cc2c(=O)n(CC)c3ccccc3c2s1)Cc1ccccc1`, the “activity change, negative = inhibition” value was -17.2% (inactive). `CCn1c(SCC(=O)NC2CCCC2)nnc1-c1ccoc1C` was tested, and the “activity change, negative = inhibition” value was -11% (inactive). In the case of `CN1CCOc2cc(S(=O)(=O)N3CCN(S(=O)(=O)c4c(F)cccc4F)CC3)cnc21`, the “activity change, negative = inhibition” value is reported as -4.11% (inactive). With `O=C(Nc1ccc(C(=O)OCc2cc(=O)n3nc(C4CC4)sc3n2)cc1)c1ccc(F)cc1` the “activity change, negative = inhibition” value was 8.94% (inactive). `O=c1[nH]c(CSc2ncc(-c3ccc(F)cc3)n2Cc2ccco2)nc2ccccc12` was tested, and the Potency was 35.5 µM (active). With `CCC1CCCCN1C(=O)Cn1c(=O)n(CCCCCC(=O)NCc2ccccc2)c(=O)c2sccc21` (stereo not drawn) the “activity change, negative = inhibition” value was -13% (inactive). With `O=C(Nc1ccccc1)C1CC(=O)n2c(nc3ccccc32)N1` (stereo not drawn) the Potency was 8.91 µM (active). `CCn1c(SCC(=O)Nc2ccc3c(c2)OCCO3)nnc1-c1ccncc1` was tested, and the “activity change, negative = inhibition” value was -9.15% (inactive). `Cc1ccc(S(=O)(=O)N2CCN(C(=O)N3CCOCC3)CC2)c(C)c1` was tested, and the “activity change, negative = inhibition” value was -0.328% (inactive). With `CCOC(=O)c1cccc(NS(=O)(=O)c2cn(C)c(C)n2)c1` the “activity change, negative = inhibition” value was -7.67% (inactive). In the case of `COc1ccc(C(=O)c2oc3ccc(Br)cc3c2NC(C)=O)cc1`, the “activity change, negative = inhibition” value is reported as -14.3% (inactive). In the case of `CCCCOC(=O)/C(C#N)=C/c1ccc(-c2cccc(C(F)(F)F)c2)o1`, the “activity change, negative = inhibition” value is reported as -25.2% (inactive). For `CCn1c(SCC(=O)Nc2nccs2)nnc1-c1ccncc1`, the “activity change, negative = inhibition” value was -7.95% (inactive). With `CC1CCCCN1CC(=O)N1CCCc2c1c(=O)oc1ccc(OCc3ccccc3)cc21` (stereo not drawn) the “activity change, negative = inhibition” value was -29.8% (inactive). For `Cc1cccc(OCC(=O)NCC(=O)N/N=C/c2ccc(N(C)C)cc2)c1`, the “activity change, negative = inhibition” value was -14% (inactive). With `O=C(CSc1cn(CC(=O)N2CCOCC2)c2ccccc12)Nc1ccccc1` the “activity change, negative = inhibition” value was -5.13% (inactive). `O=C(Nc1ccccc1[N+](=O)[O-])C1C(c2ccccc2)=C1c1ccccc1` was tested, and the “activity change, negative = inhibition” value was -11.9% (inactive).
